Reference: PubChem BioAssay (NCI)
This is part of a sample that, as a whole, favours compounds with a hit. Of some 83,000 tested, about 20% had one in any assay.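 Growth was measured after 48 h exposure to one concentration of compound in 96-well plates. Values under 10 count as active.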 Values without a mark were called inactive. Calls of active or inactive are those of the source.

Experiments:
Test in all cases: NCI-60 one-dose screen, 48 h (100 = growth as untreated, 0 = no growth, -100 = all killed)
Conditions in all cases: 10 µM unless noted
T-47D breast = system: T-47D breast
BT-549 breast = system: BT-549 breast
MDA-MB-435 melanoma = system: MDA-MB-435 melanoma
SW-620 colon = system: SW-620 colon
MCF7 breast = system: MCF7 breast
HCT-116 colon = system: HCT-116 colon
HCC-2998 colon = system: HCC-2998 colon
KM12 colon = system: KM12 colon

## CS(=O)c1nccc(-c2c(-c3ccc(F)c(OCCc4ccccc4)c3)nc3sccn23)n1 (stereo unspecified)
T-47D breast
  growth: 15.2%
BT-549 breast
  growth: 120%
MDA-MB-435 melanoma
  growth: 111%
SW-620 colon
  growth: 80.5%
MCF7 breast
  growth: -1.77% (active)
HCT-116 colon
  growth: 63.2%
HCC-2998 colon
  growth: 58.6%
KM12 colon
  growth: 89.2%

## C#C[C@]1(O)CC[C@H]2[C@@H]3CC=C4c5sc(Nc6ccncc6)nc5CC[C@]4(C)[C@H]3CC[C@@]21C
T-47D breast
  growth: 39.9%
BT-549 breast
  growth: 15.9%
MDA-MB-435 melanoma
  growth: -75.2% (active)
SW-620 colon
  growth: -37.2% (active)
MCF7 breast
  growth: -42.1% (active)
HCT-116 colon
  growth: 3.69% (active)
HCC-2998 colon
  growth: 1.79% (active)
KM12 colon
  growth: -94.1% (active)

## C=CCn1c(SCC(=O)Nc2cccc(C(=O)/C=C/c3ccccc3Cl)c2)nc2ccccc2c1=O
T-47D breast
  growth: 74.5%
BT-549 breast
  growth: 99.7%
MDA-MB-435 melanoma
  growth: 89.1%
SW-620 colon
  growth: 67.2%
MCF7 breast
  growth: 24.4%
HCT-116 colon
  growth: -86.9% (active)
HCC-2998 colon
  growth: 100%
KM12 colon
  growth: 80.2%

## CS(=O)(=O)c1nccc(-c2c(-c3ccc(F)c(OCCc4ccccc4)c3)nc3sccn23)n1
T-47D breast
  growth: -4.49% (active)
BT-549 breast
  growth: 104%
MDA-MB-435 melanoma
  growth: 104%
SW-620 colon
  growth: 103%
MCF7 breast
  growth: 4.77% (active)
HCT-116 colon
  growth: 92.5%
HCC-2998 colon
  growth: -46.4% (active)
KM12 colon
  growth: 77.5%

## COc1cc(/C=C2\SC(=O)NC2=O)ccc1OCC(=O)Nc1ccc(C(=O)/C=C/c2cc3ccccc3nc2Cl)cc1
T-47D breast
  growth: 66.3%
BT-549 breast
  growth: 72.9%
MDA-MB-435 melanoma
  growth: 83.6%
SW-620 colon
  growth: 96.6%
MCF7 breast
  growth: 20.9%
HCT-116 colon
  growth: -62% (active)
HCC-2998 colon
  growth: 103%
KM12 colon
  growth: 91.6%

## O=C(O)CNS(=O)(=O)c1ccc(Oc2ccc(S(=O)(=O)NCC(=O)O)cc2)cc1
T-47D breast
  growth: 95.5%
BT-549 breast
  growth: 115%
MDA-MB-435 melanoma
  growth: 106%
SW-620 colon
  growth: 102%
MCF7 breast
  growth: 93.2%
HCT-116 colon
  growth: 103%
HCC-2998 colon
  growth: 105%
KM12 colon
  growth: 98.4%

## O=C1c2c(O)cc(O)cc2O[C@@H](c2ccc(O)cc2)[C@@H]1c1c(O)cc(O)c2c(=O)cc(-c3ccc(O)c(O)c3)oc12
T-47D breast
  growth: 105%
BT-549 breast
  growth: 98.3%
MDA-MB-435 melanoma
  growth: 110%
SW-620 colon
  growth: 107%
MCF7 breast
  growth: 99.9%
HCT-116 colon
  growth: 100%
HCC-2998 colon
  growth: 111%
KM12 colon
  growth: 97.1%

## COc1cc(CNC(=O)Cc2ccccc2[N+](=O)[O-])ccc1OCC(=O)NO
T-47D breast
  growth: 103%
BT-549 breast
  growth: 106%
MDA-MB-435 melanoma
  growth: 106%
SW-620 colon
  growth: 110%
MCF7 breast
  growth: 95.1%
HCT-116 colon
  growth: 107%
HCC-2998 colon
  growth: 108%
KM12 colon
  growth: 101%

## CC(C)=CCc1c2c(c(O)c3c1O[C@]14C(=C[C@@H]5C[C@H]1C(C)(C)O[C@@]4(C/C=C(/C)C(=O)O)C5=O)C3=O)CC(O)C(C)(C)O2 (stereo partly specified)
T-47D breast
  growth: -10.2% (active)
BT-549 breast
  growth: -14.3% (active)
MDA-MB-435 melanoma
  growth: -16% (active)
SW-620 colon
  growth: -44.8% (active)
MCF7 breast
  growth: -41.4% (active)
HCT-116 colon
  growth: -69.8% (active)
HCC-2998 colon
  growth: -84.7% (active)
KM12 colon
  growth: -68.9% (active)

## C[C@H]1[C@H](C)CC[C@]2(COC(=O)c3cccnc3)CC[C@]3(C)C(=CC[C@@H]4[C@@]5(C)CCCNC(C)(C)[C@@H]5CC[C@]43C)[C@H]12
T-47D breast
  growth: 61%
BT-549 breast
  growth: 76.5%
MDA-MB-435 melanoma
  growth: 68.5%
SW-620 colon
  growth: 39.1%
MCF7 breast
  growth: 67.3%
HCT-116 colon
  growth: 33.5%
HCC-2998 colon
  growth: 49.6%
KM12 colon
  growth: 68.9%

## CN1CCN(c2ccc(NC(=O)Nc3ccc4c(ccn4-c4cccc(C(N)=O)n4)c3)cc2C(F)(F)F)CC1
T-47D breast
  growth: 80.6%
BT-549 breast
  growth: 89.9%
MDA-MB-435 melanoma
  growth: -45.2% (active)
SW-620 colon
  growth: -10.5% (active)
MCF7 breast
  growth: 10.7%
HCT-116 colon
  growth: 12.3%
HCC-2998 colon
  growth: 63.4%
KM12 colon
  growth: 22%

## CCn1c2ccc(/C=N/OCCCN(C)C)cc2c2cc(/C=N/OCCCN(C)C)ccc21
T-47D breast
  growth: 105%
BT-549 breast
  growth: 60.9%
MDA-MB-435 melanoma
  growth: -48.9% (active)
SW-620 colon
  growth: -47.3% (active)
MCF7 breast
  growth: -92% (active)
HCT-116 colon
  growth: -72.2% (active)
HCC-2998 colon
  growth: -49.4% (active)
KM12 colon
  growth: 17.1%

## COc1ccc2oc3c4[nH]c5ccccc5c4c4c(c3c2c1)C(=O)N(O)C4=O
T-47D breast
  growth: 97.7%
BT-549 breast
  growth: 104%
MDA-MB-435 melanoma
  growth: 106%
SW-620 colon
  growth: 92.1%
MCF7 breast
  growth: 90.3%
HCT-116 colon
  growth: 104%
HCC-2998 colon
  growth: 101%
KM12 colon
  growth: 101%

## O=C(NCCNc1cc(-c2cn(-c3ccccc3)nc2-c2cccc(O)c2)ccn1)Nc1ccc(Cl)c(C(F)(F)F)c1
T-47D breast
  growth: 67.3%
BT-549 breast
  growth: 98%
MDA-MB-435 melanoma
  growth: 52.8%
SW-620 colon
  growth: 46.8%
MCF7 breast
  growth: 10.4%
HCT-116 colon
  growth: 50.6%
HCC-2998 colon
  growth: -77.7% (active)
KM12 colon
  growth: 37.9%

## COc1cc(C(=O)c2cc(C(C)=O)c3c4ccccc4ccn23)cc(OC)c1OC
T-47D breast
  growth: 24.8%
BT-549 breast
  growth: 59%
MDA-MB-435 melanoma
  growth: 5.4% (active)
SW-620 colon
  growth: 44.5%
MCF7 breast
  growth: 34.2%
HCT-116 colon
  growth: 42.2%
HCC-2998 colon
  growth: 62.9%
KM12 colon
  growth: 43.9%

## NC(=S)N/N=C(/C=C/c1cn(-c2ccccc2)nc1-c1ccc(Cl)cc1)c1cc2ccccc2oc1=O
T-47D breast
  growth: 38.7%
BT-549 breast
  growth: 87.1%
MDA-MB-435 melanoma
  growth: 55.6%
SW-620 colon
  growth: 29.6%
MCF7 breast
  growth: 29.6%
HCT-116 colon
  growth: 31.1%
HCC-2998 colon
  growth: 66%
KM12 colon
  growth: 36.2%

## C/C(=N/Nc1nc(N/N=C(/C)c2ccc([N+](=O)[O-])cc2)nc(N2CCOCC2)n1)c1ccc([N+](=O)[O-])cc1
T-47D breast
  growth: 54.9%
BT-549 breast
  growth: 67.3%
MDA-MB-435 melanoma
  growth: 85%
SW-620 colon
  growth: 95.5%
MCF7 breast
  growth: 74.1%
HCT-116 colon
  growth: 70.6%
HCC-2998 colon
  growth: 96%
KM12 colon
  growth: 82.2%

## Cc1occc1-c1nc2s/c(=C\c3cn(-c4ccccc4)nc3-c3ccccc3)c(=O)n2n1
T-47D breast
  growth: 95.2%
BT-549 breast
  growth: 97.7%
MDA-MB-435 melanoma
  growth: 98.9%
SW-620 colon
  growth: 97.5%
MCF7 breast
  growth: 91.9%
HCT-116 colon
  growth: 98.7%
HCC-2998 colon
  growth: 101%
KM12 colon
  growth: 102%

## CC(=O)Nc1ccc(C)c(Nc2cc(-c3ccc(-n4cccn4)cc3)[nH]n2)c1
T-47D breast
  growth: 53%
BT-549 breast
  growth: 30.4%
MDA-MB-435 melanoma
  growth: -26.4% (active)
SW-620 colon
  growth: 31.5%
MCF7 breast
  growth: 23.4%
HCT-116 colon
  growth: 19.3%
HCC-2998 colon
  growth: 83.2%
KM12 colon
  growth: 30.8%

## COc1ccc(/C=C/C(=O)c2nnn(-c3ccc(C(=O)O)cc3)c2C)cc1OC
T-47D breast
  growth: 96.8%
BT-549 breast
  growth: 95.7%
MDA-MB-435 melanoma
  growth: 101%
SW-620 colon
  growth: 110%
MCF7 breast
  growth: 86.3%
HCT-116 colon
  growth: 91.6%
HCC-2998 colon
  growth: 106%
KM12 colon
  growth: 101%

## COc1ccc2c(c1)oc1c3[nH]c4ccccc4c3c3c(c21)C(=O)N(O)C3=O
T-47D breast
  growth: 10.8%
BT-549 breast
  growth: 40.9%
MDA-MB-435 melanoma
  growth: 53.2%
SW-620 colon
  growth: 34.3%
MCF7 breast
  growth: 15.7%
HCT-116 colon
  growth: 21.5%
HCC-2998 colon
  growth: 84.7%
KM12 colon
  growth: 48%

## O=[N+]([O-])c1ccc(-c2nnc(SCc3ccc(O)c4ncccc34)n2-c2ccccc2)cc1
T-47D breast
  growth: 24.1%
BT-549 breast
  growth: 20%
MDA-MB-435 melanoma
  growth: 14%
SW-620 colon
  growth: 18.6%
MCF7 breast
  growth: 11.4%
HCT-116 colon
  growth: 12.4%
HCC-2998 colon
  growth: 41.9%
KM12 colon
  growth: 19.2%

## ClC(Cl)c1nc(-c2cccs2)n2nc(-c3ccccc3)cc2n1
T-47D breast
  growth: 2.65% (active)
BT-549 breast
  growth: 87.4%
MDA-MB-435 melanoma
  growth: -9.17% (active)
SW-620 colon
  growth: -1.61% (active)
MCF7 breast
  growth: -4.41% (active)
HCT-116 colon
  growth: -23.7% (active)
HCC-2998 colon
  growth: -71.3% (active)
KM12 colon
  growth: -36.4% (active)

## O=C(/C=C/Nc1ccc(S(=O)(=O)O)cc1)c1ccc(F)cc1
T-47D breast
  growth: 99.4%
BT-549 breast
  growth: 119%
MDA-MB-435 melanoma
  growth: 100%
SW-620 colon
  growth: 94.8%
MCF7 breast
  growth: 90%
HCT-116 colon
  growth: 107%
HCC-2998 colon
  growth: 106%
KM12 colon
  growth: 104%

## CCCCCCNC(=O)Oc1ccc(/C(=C(/C)c2ccccc2)c2ccc(OCCN(C)C)cc2)cc1
T-47D breast
  growth: 33.1%
BT-549 breast
  growth: 75.3%
MDA-MB-435 melanoma
  growth: 53%
SW-620 colon
  growth: 27.3%
MCF7 breast
  growth: 18%
HCT-116 colon
  growth: 22.6%
HCC-2998 colon
  growth: 69.3%
KM12 colon
  growth: 66.2%

## COc1ccc(Cn2cc3c(c2-c2cc(OC)c(OC)c(OC)c2)CCCc2cnoc2-3)cc1
T-47D breast
  growth: 39.1%
BT-549 breast
  growth: 63.3%
MDA-MB-435 melanoma
  growth: -48.2% (active)
SW-620 colon
  growth: 25.6%
MCF7 breast
  growth: 11.5%
HCT-116 colon
  growth: 19%
HCC-2998 colon
  growth: 32.4%
KM12 colon
  growth: 29%

## COc1cnc2c(c1)C(=O)c1c-2n(CCCn2ccnc2)c(=O)c2cc(OC)c(OC)cc12
T-47D breast
  growth: -61.3% (active)
BT-549 breast
  growth: -0.217% (active)
MDA-MB-435 melanoma
  growth: 20.5%
SW-620 colon
  growth: -77.7% (active)
MCF7 breast
  growth: -61.8% (active)
HCT-116 colon
  growth: -90.2% (active)
HCC-2998 colon
  growth: 24.6%
KM12 colon
  growth: 27.1%
